Data from the supplement of paper PMC8728848.
This excerpt belongs to a sample that is enriched for the strongest signals.

Experiments:
Assay in all cases: glycan array binding signal (z-score within array); higher = stronger binding
Settings in all cases: glycan notation: IUPAC condensed, linker removed
[1] = molecular target: Fuc(a1-2)Gal(b1-3)GalNAc(a1-3)[Fuc(a1-2)]Gal(b1-4)Glc
Procedure, shortened: (§1)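 Glycan array binding is given as a within-array Z-score, which can be read as non-binding when negative. The arrays, 3228 of them, came from the Consortium for Functional Glycomics database and were retained only where the protein sequence was available. Z-scores were averaged across arrays of the same protein sequence at different concentrations or buffers and across linkers.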

[2] = molecular target: Fuc(a1-2)Gal(b1-3)GalNAc(b1-3)Gal
Procedure, shortened: as §1

[3] = molecular target: Fuc(a1-2)Gal(b1-4)[Fuc(a1-3)]GlcNAc(b1-3)GalNAc
Procedure, shortened: as §1

[4] = molecular target: Fuc(a1-2)[Gal(a1-3)]Gal(b1-3)GlcNAc
Procedure, shortened: as §1

[5] = molecular target: Fuc(a1-2)[Gal(a1-3)]Gal(b1-4)GlcNAc(b1-2)Man
Procedure, shortened: as §1

[6] = molecular target: Fuc(a1-2)[GalNAc(a1-3)]Gal(b1-3)GlcNAc(b1-6)GalNAc
Procedure, shortened: as §1

[7] = molecular target: Fuc(a1-3)[Gal(b1-4)]GlcNAc
Procedure, shortened: as §1

[8] = molecular target: Fuc(a1-3)[GalNAc(b1-4)]GlcNAc
Procedure, shortened: as §1

[9] = molecular target: Gal(b1-3)GlcNAc(b1-3)Gal(b1-4)GlcNAc(b1-2)Man(a1-3)[Gal(b1-3)GlcNAc(b1-3)Gal(b1-4)GlcNAc(b1-2)Man(a1-6)]Man(b1-4)GlcNAc(b1-4)GlcNAc
Procedure, shortened: as §1

Gal(b1-4)GlcNAc = molecular target: Gal(b1-4)GlcNAc
Procedure, shortened: as §1

[10] = molecular target: Gal(b1-4)GlcNAc(b1-2)Man(a1-3)[Gal(b1-4)GlcNAc(b1-2)Man(a1-6)]Man(b1-4)GlcNAc(b1-4)[Fuc(a1-6)]GlcNAc
Procedure, shortened: as §1

[11] = molecular target: Gal(b1-4)GlcNAc(b1-2)[Gal(b1-4)GlcNAc(b1-6)]Man(a1-6)[Gal(b1-4)GlcNAc(b1-2)Man(a1-3)]Man(b1-4)GlcNAc(b1-4)[Fuc(a1-6)]GlcNAc
Procedure, shortened: as §1

[12] = molecular target: Gal(b1-4)GlcNAc(b1-3)Gal(b1-4)GlcNAc(b1-2)[Gal(b1-4)GlcNAc(b1-3)Gal(b1-4)GlcNAc(b1-6)]Man(a1-6)[Gal(b1-4)GlcNAc(b1-3)Gal(b1-4)GlcNAc(b1-2)Man(a1-3)]Man(b1-4)GlcNAc(b1-4)GlcNAc
Procedure, shortened: as §1

[13] = molecular target: Gal(b1-4)GlcNAc(b1-3)Gal(b1-4)GlcNAc(b1-3)Gal(b1-4)GlcNAc(b1-3)Gal(b1-4)GlcNAc(b1-3)Gal(b1-4)GlcNAc(b1-2)Man(a1-3)[Gal(b1-4)GlcNAc(b1-3)Gal(b1-4)GlcNAc(b1-3)Gal(b1-4)GlcNAc(b1-3)Gal(b1-4)GlcNAc(b1-3)Gal(b1-4)GlcNAc(b1-2)Man(a1-6)]Man(b1-4)GlcNAc(b1-4)GlcNAc
Procedure, shortened: as §1

[14] = molecular target: Gal(b1-4)GlcNAc(b1-3)Gal(b1-4)GlcNAc(b1-3)Gal(b1-4)GlcNAc(b1-3)Gal(b1-4)GlcNAc(b1-3)Gal(b1-4)GlcNAc(b1-2)[Gal(b1-4)GlcNAc(b1-3)Gal(b1-4)GlcNAc(b1-3)Gal(b1-4)GlcNAc(b1-3)Gal(b1-4)GlcNAc(b1-3)Gal(b1-4)GlcNAc(b1-6)]Man(a1-6)[Gal(b1-4)GlcNAc(b1-3)Gal(b1-4)GlcNAc(b1-3)Gal(b1-4)GlcNAc(b1-3)Gal(b1-4)GlcNAc(b1-3)Gal(b1-4)GlcNAc(b1-2)Man(a1-3)]Man(b1-4)GlcNAc(b1-4)[Fuc(a1-6)]GlcNAc
Procedure, shortened: as §1

[15] = molecular target: Gal3S(b1-3)[Fuc(a1-4)]GlcNAc
Procedure, shortened: as §1

Gal6S(b1-4)Glc6S = molecular target: Gal6S(b1-4)Glc6S
Procedure, shortened: as §1

[16] = molecular target: GalNAc(b1-3)Gal(a1-4)Gal(b1-4)GlcNAc
Procedure, shortened: as §1

[17] = molecular target: Glc(a1-4)Glc(a1-4)Glc(a1-4)Glc
Procedure, shortened: as §1

[18] = molecular target: GlcNAc(a1-4)Gal(b1-4)GlcNAc
Procedure, shortened: as §1

[19] = molecular target: GlcNAc(b1-2)[GlcNAc(b1-6)]Man(a1-6)[GlcNAc(b1-2)Man(a1-3)]Man(b1-4)GlcNAc(b1-4)[Fuc(a1-6)]GlcNAc
Procedure, shortened: as §1

[20] = molecular target: GlcNAc(b1-3)Gal(b1-4)GlcNAc(b1-3)Gal(b1-4)GlcNAc(b1-2)Man(a1-3)[GlcNAc(b1-3)Gal(b1-4)GlcNAc(b1-3)Gal(b1-4)GlcNAc(b1-2)Man(a1-6)]Man(b1-4)GlcNAc(b1-4)GlcNAc
Procedure, shortened: as §1

[21] = molecular target: GlcNAc(b1-3)Gal(b1-4)GlcNAc(b1-3)Gal(b1-4)GlcNAc(b1-2)Man(a1-3)[GlcNAc(b1-3)Gal(b1-4)GlcNAc(b1-3)Gal(b1-4)GlcNAc(b1-2)Man(a1-6)]Man(b1-4)GlcNAc(b1-4)[Fuc(a1-6)]GlcNAc
Procedure, shortened: as §1

[22] = molecular target: GlcNAc(b1-3)Gal(b1-4)GlcNAc(b1-3)Gal(b1-4)GlcNAc(b1-3)Gal(b1-4)GlcNAc(b1-2)Man(a1-3)[GlcNAc(b1-3)Gal(b1-4)GlcNAc(b1-3)Gal(b1-4)GlcNAc(b1-3)Gal(b1-4)GlcNAc(b1-2)Man(a1-6)]Man(b1-4)GlcNAc(b1-4)[Fuc(a1-6)]GlcNAc
Procedure, shortened: as §1

[23] = molecular target: GlcNAc(b1-4)GlcNAc(b1-4)GlcNAc(b1-4)GlcNAc(b1-4)GlcNAc(b1-4)GlcNAc
Procedure, shortened: as §1

GlcNAc(b1-6)GalNAc = molecular target: GlcNAc(b1-6)GalNAc
Procedure, shortened: as §1

[24] = molecular target: Man(a1-2)Man(a1-6)[Man(a1-3)]Man(a1-6)[Man(a1-2)Man(a1-2)Man(a1-3)]Man(b1-4)GlcNAc(b1-4)GlcNAc
Procedure, shortened: as §1

[25] = molecular target: Neu5Ac(a2-3)Gal(b1-3)GalNAc(b1-4)[Neu5Ac(a2-8)Neu5Ac(a2-3)]Gal(b1-4)Glc
Procedure, shortened: as §1

[26] = molecular target: Neu5Ac(a2-3)Gal(b1-3)GlcNAc
Procedure, shortened: as §1

[27] = molecular target: Neu5Ac(a2-3)Gal(b1-3)[GlcNAc(b1-6)]GalNAc
Procedure, shortened: as §1

[28] = molecular target: Neu5Ac(a2-3)Gal(b1-3)[Neu5Ac(a2-6)]GlcNAc(b1-3)[Fuc(a1-3)[Gal(b1-4)]GlcNAc(b1-6)]Gal(b1-4)Glc
Procedure, shortened: as §1

[29] = molecular target: Neu5Ac(a2-3)Gal(b1-3)]Neu5Ac(a2-3)Gal(b1-4)]GlcNAc
Procedure, shortened: as §1

[30] = molecular target: Neu5Ac(a2-3)Gal(b1-4)GlcNAc(b1-3)Gal(b1-4)GlcNAc(b1-3)Gal(b1-4)GlcNAc
Procedure, shortened: as §1

[31] = molecular target: Neu5Ac(a2-3)Gal(b1-4)[Fuc(a1-3)]GlcNAc(b1-3)GalNAc
Procedure, shortened: as §1

[32] = molecular target: Neu5Ac(a2-3)[Neu5Ac(a2-6)]GalNAc
Procedure, shortened: as §1

[33] = molecular target: Neu5Ac(a2-6)Gal(b1-4)GlcNAc(b1-2)[Neu5Ac(a2-6)Gal(b1-4)GlcNAc(b1-4)]Man(a1-3)[GlcNAc(b1-4)][Neu5Ac(a2-6)Gal(b1-4)GlcNAc(b1-2)[Neu5Ac(a2-6)Gal(b1-4)GlcNAc(b1-6)]Man(a1-6)]Man(b1-4)GlcNAc(b1-4)GlcNAc
Procedure, shortened: as §1

[34] = molecular target: Neu5Ac(a2-6)Gal(b1-4)GlcNAc(b1-2)[Neu5Ac(a2-6)Gal(b1-4)GlcNAc(b1-4)]Man(a1-3)[GlcNAc(b1-4)][Neu5Ac(a2-6)Gal(b1-4)GlcNAc(b1-4)Man(a1-6)]Man(b1-4)GlcNAc(b1-4)GlcNAc
Procedure, shortened: as §1

[35] = molecular target: Neu5Ac(a2-6)Gal(b1-4)GlcNAc(b1-3)Gal(b1-4)GlcNAc(b1-3)GalNAc
Procedure, shortened: as §1

[36] = molecular target: Neu5Ac(a2-6)Gal(b1-4)GlcNAc(b1-3)Gal(b1-4)[Fuc(a1-3)]GlcNAc(b1-3)Gal(b1-4)[Fuc(a1-3)]GlcNAc
Procedure, shortened: as §1

[37] = molecular target: Neu5Ac(a2-6)GalNAc(b1-4)GlcNAc6S
Procedure, shortened: as §1

[38] = molecular target: Neu5Ac(a2-8)Neu5Ac(a2-3)[Gal(b1-3)GalNAc(b1-4)]Gal(b1-4)Glc
Procedure, shortened: as §1

[39] = molecular target: Neu5Gc(a2-3)Gal(b1-4)GlcNAc
Procedure, shortened: as §1

[40] = molecular target: Neu5Gc(a2-3)Gal(b1-4)GlcNAc(b1-3)Gal(b1-4)GlcNAc(b1-2)Man(a1-3)[Neu5Gc(a2-3)Gal(b1-4)GlcNAc(b1-3)Gal(b1-4)GlcNAc(b1-2)Man(a1-6)]Man(b1-4)GlcNAc(b1-4)GlcNAc
Procedure, shortened: as §1

Neu5Gc(a2-6)GalNAc = molecular target: Neu5Gc(a2-6)GalNAc
Procedure, shortened: as §1

[41] = molecular target: Neu5Gc(a2-8)Neu5Gc(a2-3)Gal(b1-4)GlcNAc(b1-3)Gal(b1-4)GlcNAc
Procedure, shortened: as §1

## CTAEGIKKFEGDGYELFKDNFPAGEKFDNDDTNDQFYTVIF [MUB40 (Lactobacillus reuteri)]
[1]
  glycan array binding signal (z-score): -0.41
[2]
  glycan array binding signal (z-score): -0.251
[3]
  glycan array binding signal (z-score): 3.56
[4]
  glycan array binding signal (z-score): -0.002
[5]
  glycan array binding signal (z-score): 2.44
[6]
  glycan array binding signal (z-score): -0.425
[7]
  glycan array binding signal (z-score): 0.464
[8]
  glycan array binding signal (z-score): -0.365
[9]
  glycan array binding signal (z-score): 4.29
Gal(b1-4)GlcNAc
  glycan array binding signal (z-score): -0.134
[10]
  glycan array binding signal (z-score): -0.425
[11]
  glycan array binding signal (z-score): 0.328
[12]
  glycan array binding signal (z-score): -0.339
[13]
  glycan array binding signal (z-score): 3.44
[14]
  glycan array binding signal (z-score): 2.67
[15]
  glycan array binding signal (z-score): 0.295
Gal6S(b1-4)Glc6S
  glycan array binding signal (z-score): -0.817
[16]
  glycan array binding signal (z-score): -0.189
[17]
  glycan array binding signal (z-score): -0.331
[18]
  glycan array binding signal (z-score): -0.247
[19]
  glycan array binding signal (z-score): 0.341
[20]
  glycan array binding signal (z-score): 1.03
[21]
  glycan array binding signal (z-score): 2.39
[22]
  glycan array binding signal (z-score): 4.26
[23]
  glycan array binding signal (z-score): -0.138
GlcNAc(b1-6)GalNAc
  glycan array binding signal (z-score): -0.355
[24]
  glycan array binding signal (z-score): -0.33
[25]
  glycan array binding signal (z-score): 1.18
[26]
  glycan array binding signal (z-score): -0.358
[27]
  glycan array binding signal (z-score): 1.11
[28]
  glycan array binding signal (z-score): -0.114
[29]
  glycan array binding signal (z-score): -0.307
[30]
  glycan array binding signal (z-score): 1.72
[31]
  glycan array binding signal (z-score): 0.351
[32]
  glycan array binding signal (z-score): 1.33
[33]
  glycan array binding signal (z-score): 0.5
[34]
  glycan array binding signal (z-score): -0.219
[35]
  glycan array binding signal (z-score): 3.03
[36]
  glycan array binding signal (z-score): 1.24
[37]
  glycan array binding signal (z-score): 2.71
[38]
  glycan array binding signal (z-score): -0.27
[39]
  glycan array binding signal (z-score): 2.42
[40]
  glycan array binding signal (z-score): 2.75
Neu5Gc(a2-6)GalNAc
  glycan array binding signal (z-score): 0.011
[41]
  glycan array binding signal (z-score): 2.42
